About 79,000 compounds went through this panel and 15% of them were active in at least one assay; those are over-represented in the sample as a whole. Unmarked numbers belong to inactive results. The source made the active and inactive calls. No stated cut-off is given here; in the data, active means growth inhibition above about 70%; inactive means the rest.

The nature of experiment [1]: NCI Yeast Anticancer Drug Screen. Data for the rad50 strain (AID 155).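 Further: 0% = growth of vehicle-only cultures of the same strain.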 The note with it: S. cerevisiae rad50 strain growth inhibition; at 50.0 µM; active compounds read high. A digest of the protocol: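 Readout: growth inhibition relative to vehicle-treated cultures. Compound exposure was carried out in a genetically defined yeast strain deficient in DNA damage repair.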
The nature of experiment [2]: NCI Yeast Anticancer Drug Screen. Data for the mec2-1 strain (AID 157). The note with it: S. cerevisiae mec2-1 strain, at 50.0 µM, active compounds read high. The method in brief: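 Mutant yeast (mec2-1) grown with compound; growth inhibition relative to vehicle control reported.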
Experiment [3] is described as follows: NCI Yeast Anticancer Drug Screen. Data for the sgs1 mgt1 strain (AID 161).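 Further: 0% = growth of cultures given vehicle only.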 The note with it: S. cerevisiae sgs1 mgt1 strain, at 50.0 µM, active compounds read high. The method in brief: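 Yeast cells carrying a defined DNA-repair defect were exposed to test compounds. Growth inhibition was measured relative to vehicle-treated controls.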
A short description of experiment [4]: NCI Yeast Anticancer Drug Screen. Data for the cln2 rad14 strain (AID 165).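 Further: 0% = growth equal to vehicle treated cultures.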 To be noted: S. cerevisiae cln2 rad14 strain, at 50.0 µM, active compounds read high. The method in brief:
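Readout is yeast growth inhibition versus vehicle-treated controls, using a strain with cln2 and rad14 alterations exposed to compound.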

Experiment [5] can be described thus: NCI Yeast Anticancer Drug Screen. Data for the bub3 strain (AID 167). The note with it: S. cerevisiae bub3 mutant strain, at 50.0 µM, active compounds read high. A digest of the protocol:
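Readout: yeast growth inhibition, expressed relative to vehicle-only wells. The test organism is a mutant strain from a panel with lesions in DNA repair or checkpoint genes.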

The nature of experiment [6]: NCI Yeast Anticancer Drug Screen. Data for the mlh1 rad18 strain (AID 175). To be noted: S. cerevisiae mlh1 rad18 strain growth inhibition; at 50.0 µM; active compounds read high. A digest of the protocol:
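Genetically defined yeast (DNA repair-deficient) exposed to compounds; growth inhibition determined relative to vehicle.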

Regarding `COC(=O)N/N=C(\C(=O)Nc1cccc([N+](=O)[O-])c1)c1nc2ccc([N+](=O)[O-])cc2[nH]c1=O`, the growth inhibition in experiment [1] is 8.65%; in experiment [2], -7.75%; in experiment [3] it was 25%; in experiment [4], 14.8%; in experiment [5], -17.1%; in experiment [6], -1.25%.
Consider `CCOC(=O)Cc1c(Cc2[nH]c(C(=O)OCc3ccccc3)c(CC(=O)OCC)c2CC(=O)OCC)[nH]c(C(=O)OCc2ccccc2)c1CC(=O)OCC`, for which the growth inhibition in experiment [1] is -10.7%; in experiment [2] it was -21.6%; in experiment [3], -19%; in experiment [4], -3.1%; in experiment [5] it was -3.35%; in experiment [6], -17.3%.
For the compound `O/N=C/c1cccc[n+]1Cc1ccccc1`, the growth inhibition was -4% in experiment [1]; 6.3% in experiment [2]; 0.95% in experiment [3]; -23.9% in experiment [4]; 4.85% in experiment [5]; 1.25% in experiment [6].
As for `CCOC(=O)CCC(NC(=O)c1ccc(OCc2ccc3nc(OC)c(OC)nc3c2)cc1)C(=O)OCC` (stereo unspecified), the growth inhibition in experiment [1] is -14.2%; in experiment [2] it was -17.9%; in experiment [3], -21.6%; in experiment [4] it was 5%; in experiment [5] it was -4.75%; in experiment [6] it was 13.2%.
Regarding `COC(=O)c1ccc(C(=O)OC)c(N)c1`, the growth inhibition was 0.95% in experiment [1]; 5.4% in experiment [2]; -1.85% in experiment [3]; -33% in experiment [4]; 3.95% in experiment [5]; 0.5% in experiment [6].
With `c1ccc(-c2cc(-c3ccccc3)c(-c3ccccc3)c(-c3ccccc3)c2)cc1`, the growth inhibition in experiment [1] is 32.1%; in experiment [2], 10.1%; in experiment [3], 19.4%; in experiment [4] it was 12.4%; in experiment [5], -4.1%; in experiment [6], 13%.
Consider `CC1OC(OC(=O)c2ccc([N+](=O)[O-])cc2)CC(OC(=O)c2ccc([N+](=O)[O-])cc2)C1OC(=O)c1ccc([N+](=O)[O-])cc1` (stereo unspecified), for which the growth inhibition was 18.4% in experiment [1]; 5.45% in experiment [2]; -10.2% in experiment [3]; 24.7% in experiment [4]; 1.6% in experiment [5]; -24.8% in experiment [6].
With `Cn1cnc([N+](=O)[O-])c1Sc1nc(N)nc2c1ncn2C1OC(CO)C(O)C1O` (stereo unspecified), the growth inhibition in experiment [1] was -9.3%; in experiment [2], 20.3%; in experiment [3] it was 15.6%; in experiment [4], 25.1%; in experiment [5] it was 14.2%; in experiment [6], -8.5%.
With `Cc1ccc(C(=O)c2c(C)cccc2C(=O)O)c(C)c1`, the growth inhibition is -0.95% in experiment [1]; -2.1% in experiment [2]; 8.45% in experiment [3]; 12.6% in experiment [4]; -3.85% in experiment [5]; 29.4% in experiment [6].
Take `CC(=O)c1cccc(NC(=O)Oc2ccc(Cl)cc2Cl)c1`: the growth inhibition in experiment [1] is 4.55%; in experiment [2] it was 17.9%; in experiment [3], 3.25%; in experiment [4] it was 1%; in experiment [5], 11.3%; in experiment [6], 4.3%.
For `CCOc1ccc(N=Cc2c3ccccc3nc3ccccc23)cc1`, the growth inhibition in experiment [1] was -3.05%; in experiment [2], 14.5%; in experiment [3], -3.25%; in experiment [4], 25.9%; in experiment [5], 6.25%; in experiment [6] it was -9%.
For the compound `CSc1nc2ccc(N=Cc3ccccc3O)cc2s1`, the growth inhibition is -25.5% in experiment [1]; -8.25% in experiment [2]; -5.7% in experiment [3]; -12.6% in experiment [4]; 17.7% in experiment [5]; -13.4% in experiment [6].
For `FS(F)(F)(F)(F)c1cccc(NC(=S)SCc2ccc(Cl)cc2)c1`, the growth inhibition in experiment [1] is 43.6%; in experiment [2] it was 24.8%; in experiment [3] it was 39.8%; in experiment [4] it was 32.4%; in experiment [5] it was 6.8%; in experiment [6], 30.1%.
For `Cc1ccc(S(=O)(=O)OC2CCC3(C)C(=CCC4C3CCC3(C)C(C(C)CCCC(C)C)CCC43)C2)cc1` (stereo unspecified), the growth inhibition was 51.8% in experiment [1]; 26.8% in experiment [2]; 49.8% in experiment [3]; 10.8% in experiment [4]; 2.5% in experiment [5]; 37.5% in experiment [6].
In the case of `CC(CN(C)C)C(/C=C/c1ccccc1)=N\Nc1ccccc1` (stereo unspecified), the growth inhibition was -5.7% in experiment [1]; 23.4% in experiment [2]; 7.85% in experiment [3]; -6.3% in experiment [4]; -2.1% in experiment [5]; 3.25% in experiment [6].
With `[O-]c1on[n+]2c1c(Nc1ccc(Cl)cc1)nc1ccccc12`, the growth inhibition is -31.1% in experiment [1]; -28% in experiment [2]; -22.3% in experiment [3]; -21.2% in experiment [4]; -36.5% in experiment [5]; -39.5% in experiment [6].
On to `O=C(Nc1cc(C(F)(F)F)ccc1Cl)c1ccc(Cl)cc1Cl`, for which the growth inhibition in experiment [1] was 8.2%; in experiment [2], 11.2%; in experiment [3], 1.7%; in experiment [4] it was -0.75%; in experiment [5] it was 9.9%; in experiment [6], 13.7%.
Turning to `C/C(=N\N)c1ccc(-c2ccccc2)cc1`, the growth inhibition in experiment [1] was 10.6%; in experiment [2], 8.9%; in experiment [3], 6.45%; in experiment [4], -32.8%; in experiment [5], -30.7%; in experiment [6], -5.4%.
For the compound `Cc1cc(=O)cc(-c2ccccc2)[nH]1`, the growth inhibition in experiment [1] was -32.5%; in experiment [2], -11.3%; in experiment [3], -12.5%; in experiment [4] it was -37.3%; in experiment [5], -2.5%; in experiment [6], 6.55%.
For the compound `O=C(Cc1ccccc1)N(C(=O)c1ccccc1)c1ccccc1`, the growth inhibition was 8.9% in experiment [1]; 14.5% in experiment [2]; 10.8% in experiment [3]; 9.1% in experiment [4]; 24.1% in experiment [5]; 15.7% in experiment [6].
In the case of `CC(=O)Nc1c(C)cc(S(=O)(=O)O)cc1C`, the growth inhibition in experiment [1] was 6.25%; in experiment [2], -0.1%; in experiment [3], -8.65%; in experiment [4] it was -58.7%; in experiment [5] it was 28.6%; in experiment [6], -18.5%.
`CNC(=O)OCc1c(COC(=O)NC)c(C)n(-c2ccc(OC)cc2)c1C`: the growth inhibition in experiment [1] is 20.9%; in experiment [2], 3.55%; in experiment [3], 42.1%; in experiment [4], 15.8%; in experiment [5], 31.3%; in experiment [6], 42.8%.
As to `ON(Cc1ccccc1)Cc1ccccc1`, the growth inhibition in experiment [1] was -3.95%; in experiment [2] it was -26.9%; in experiment [3], 12.9%; in experiment [4], 12.8%; in experiment [5] it was 9.5%; in experiment [6], -19.1%.
On to `Cc1nn(C(=O)CC(=O)Nc2ccc(Cl)cc2)c(C)c1N=Nc1ccccc1F`, for which the growth inhibition is -40% in experiment [1]; -25.5% in experiment [2]; -60.6% in experiment [3]; -12.4% in experiment [4]; -28.4% in experiment [5]; -43% in experiment [6].
For the compound `CC(C)(C)CC(C)(C)N(CSc1ccc2ccccc2c1)CSc1ccc2ccccc2c1`, the growth inhibition in experiment [1] was 20.9%; in experiment [2], 4.55%; in experiment [3], 21.1%; in experiment [4] it was 13.6%; in experiment [5], -0.45%; in experiment [6] it was 17.6%.
Regarding `CNC(C)C#N` (stereo unspecified), the growth inhibition in experiment [1] is -17.7%; in experiment [2] it was -11.6%; in experiment [3], -11.9%; in experiment [4] it was -19.6%; in experiment [5], 0.75%; in experiment [6], -11.6%.
Take `O=C(OCC1OC=C(OC(=O)c2ccccc2)C1OC(=O)c1ccccc1)c1ccccc1` (stereo unspecified): the growth inhibition was 91.8% (active) in experiment [1]; 11.7% in experiment [2]; 32.3% in experiment [3]; 24.9% in experiment [4]; -1.85% in experiment [5]; 60% in experiment [6].
Take `NS(=O)(=O)c1cccc([N+](=O)[O-])c1`: the growth inhibition in experiment [1] was 21.1%; in experiment [2], 5%; in experiment [3] it was 6.7%; in experiment [4], 5.95%; in experiment [5] it was -2.5%; in experiment [6], -13.1%.
With `CS(=O)(=O)OCCOc1ccccc1`, the growth inhibition in experiment [1] was 1.15%; in experiment [2], -0.45%; in experiment [3], 0.95%; in experiment [4], -32%; in experiment [5] it was 9.15%; in experiment [6], 8.05%.
Take `OCC(Cl)(Cl)C(Cl)(Cl)CO`: the growth inhibition in experiment [1] was 8.2%; in experiment [2], -14.5%; in experiment [3], -12.7%; in experiment [4] it was -0.95%; in experiment [5], -28.6%; in experiment [6], -17.8%.
For `C=C1CC23CC[C@H]4[C@@](C)(CCC[C@@]4(C)C(=O)OC4OC(CO)C(O)C(O)C4O)[C@@H]2CC[C@@]1(OC1OC(CO)C(O)C(O)C1OC1OC(CO)C(O)C(O)C1O)C3` (stereo partly specified), the growth inhibition in experiment [1] is -6.6%; in experiment [2], -38.5%; in experiment [3], -38.1%; in experiment [4], 25.4%; in experiment [5], -39.4%; in experiment [6], -16%.
As to `CCN(CC)C(=O)c1ccc[n+](Cc2ccc(Cl)c(Cl)c2)c1`, the growth inhibition in experiment [1] was 3.15%; in experiment [2], -8.25%; in experiment [3], -8.75%; in experiment [4] it was 6.45%; in experiment [5] it was 1.2%; in experiment [6] it was 9.25%.
Regarding `COc1cc(NCCCN(CC(C)C)CC(C)C)c2ncccc2c1Cl`, the growth inhibition in experiment [1] is 27.5%; in experiment [2], 26.1%; in experiment [3] it was 55%; in experiment [4], 19.8%; in experiment [5], 27.3%; in experiment [6], 38.4%.
As for `C/C=C(\C)C(=O)OCC1CC[N+](C)([O-])C1` (stereo unspecified), the growth inhibition in experiment [1] is -23.8%; in experiment [2] it was -8%; in experiment [3], -6.7%; in experiment [4], -57.9%; in experiment [5], 5%; in experiment [6] it was -15.3%.
As for `Cc1cc2c(cc1C)C(O)CCC(=O)N2` (stereo unspecified), the growth inhibition in experiment [1] is 5.55%; in experiment [2], 3.7%; in experiment [3], 11.7%; in experiment [4] it was 6.85%; in experiment [5] it was 16%; in experiment [6], -0.05%.
Consider `O=S(=O)(O)O.[NH-]CC1(C[NH-])CCCCC1.[Pt+2]`, for which the growth inhibition in experiment [1] was -13%; in experiment [2], 17.9%; in experiment [3], -3.15%; in experiment [4], -0.7%; in experiment [5], -28.6%; in experiment [6], -46.4%.

Source of the values: PubChem BioAssay (NCI).
